Screen size: about 5,500 compounds; about 2,000 (36%) were called active. Inconclusive results (about 18%) are left out. No stated cut-off is given here; in the data, active means normalized growth mostly below about 0.91 (no sharp cut-off); inconclusive means no clear call, values can overlap the other calls; inactive means mostly above about 0.92. The list shows a part of the results.
Assay: chemical genetic growth profiling, strain panel (AID 1159580);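 further: tested at 20 µM; growth read once vehicle control cultures reached saturation at 30 °C; 1 = growth at the plate median or of vehicle wells; lower values mean less growth of the strain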
Settings: S. cerevisiae deletion strains, growth OD

Measured: normalized growth

Cc1cc2c(cc1C)CSC(C)(c1ccc(F)cc1)SC2
inactive: locus YAL013W, strain DEP1, active compounds read low 0.994 | locus YBR229C, strain ROT2, active compounds read low 0.994 | locus YCL061C, strain MRC1, active compounds read low 0.993 | locus YDL101C, strain DUN1, active compounds read low 0.968 | locus YDL134C, strain PPH21, active compounds read low 0.997 | locus YDR150W, strain NUM1, active compounds read low 0.903 | locus YEL061C, strain CIN8, active compounds read low 1.02 | locus YGR078C, strain PAC10, active compounds read low 0.979 | locus YHR030C, strain SLT2, active compounds read low 0.952 | locus YHR087W, strain rtc3, active compounds read low 1.01 | locus YJR043C, strain POL32, active compounds read low 0.982 | locus YJR075W, strain HOC1, active compounds read low 0.978 | locus YKL190W, strain CNB1, active compounds read low 0.992 | locus YLR039C, strain RIC1, active compounds read low 0.953 | locus YLR058C, strain SHM2 (second series), active compounds read low 1 | locus YLR085C, strain ARP6, active compounds read low 1.03 | locus YLR262C, strain YPT6, active compounds read low 0.961 | locus YML094W, strain GIM5, active compounds read low 1.01 | locus YMR219W, strain ESC1, active compounds read low 1.01 | locus YMR263W, strain SAP30, active compounds read low 0.947 | locus YMR307W, strain GAS1, active compounds read low 0.737 | locus YNL153C, strain GIM3, active compounds read low 0.986 | locus YNL298W, strain CLA4 (second series), active compounds read low 0.975 | locus YNL322C, strain KRE1, active compounds read low 1 | locus YNR030W, strain Alg12, active compounds read low 0.978 | locus YPL055C, strain LGE1, active compounds read low 1 | locus YPL241C, strain CIN2, active compounds read low 1.01 | locus YPR135W, strain CTF4, active compounds read low 0.946

From PubChem BioAssay AID1159580 (chemical genetic matrix, 2015)
